A selection: hits, their analogues and other compounds. The true share with any hit is near 1.4%.
Sa ugtP lethal = kills S. aureus RN4220 lacking UgtP | S. aureus RN4220 ugtP deletion, OD600 growth, 16 h | growth inhibition, % (concentration not given with the values) | hit rate 0.54% among 330,000 | AID 1259309; in the data active = growth inhibition above about 68%
DUSP3 inh = inhibitors of human VHR1 phosphatase (DUSP3) | P51452 | recombinant VHR phosphatase, pNPP absorbance | inhibition, % at 13.3 µM | hit rate 0.52% among 290,000 | AID 1654; in the data active = inhibition above about 50%
Target sequence (P51452 whole entry, looked up): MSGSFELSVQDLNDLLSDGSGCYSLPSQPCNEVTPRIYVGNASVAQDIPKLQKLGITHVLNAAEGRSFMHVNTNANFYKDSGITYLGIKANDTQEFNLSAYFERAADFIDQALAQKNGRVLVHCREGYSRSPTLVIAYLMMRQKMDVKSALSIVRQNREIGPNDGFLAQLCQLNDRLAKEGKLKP
PrPC surface inh = inhibitors of human cell surface prion protein PrPC; P04156; inhibition, % at 13.8 µM; hit rate 0.43% among 370,000; AID 720596; TR-FRET read-out; in the data active = inhibition above about 24%
Sa RN4220 lethal = S. aureus RN4220 growth inhibition; OD600, 16 h; inhibition, % (no concentration beside the values); hit rate 0.33% among 330,000; AID 1259311; in the data active = inhibition above about 85%
3CLpro inhibitor = SARS-CoV 3CLpro protease inhibition; hit rate 0.14% among 290,000; recombinant SARS-CoV 3CLpro, quenched FRET peptide cleavage; P0C6X7; AID 1706; inhibition, % at 6 µM; in the data active = inhibition above about 12%
BJeLR lethal = BJeLR cell viability loss | BJeLR (HRASV12) viability, CellTiter-Glo ATP luminescence, 48 h | inhibition, % (concentration not given with the values) | hit rate 0.17% among 300,000 | AID 1554; in the data active = inhibition above about 50%
A number is an active result.

How did CC1C2C[C@@]34COC(=O)C3=CC=CC4[C@@]13CC(c1ccoc1)OC3O2 (some centres undefined) do in these assays?
Sa ugtP lethal: inactive; Sa RN4220 lethal: inactive

Results for CC(=O)C1=C(c2ccc(Br)cc2)C(=O)c2ccccc2C1=O ?
Sa ugtP lethal: 97; DUSP3 inh: inactive; PrPC surface inh: inactive; Sa RN4220 lethal: 97; 3CLpro inhibitor: inactive; BJeLR lethal: inactive

How did CNCC(Cc1ccccc1)NCC(CC1CCCCC1)NCCCc1ccccc1 (centres undefined) do in these assays?
Sa ugtP lethal: inactive; Sa RN4220 lethal: 84.5

How did CCn1c(=O)n(CC)c2cc(N3CCCC3)c(NC(=O)c3ccccc3OC)cc21 do in these assays?
Sa ugtP lethal: inactive; DUSP3 inh: 52; PrPC surface inh: inactive; Sa RN4220 lethal: inactive; 3CLpro inhibitor: inactive; BJeLR lethal: inactive

Results for COC(=O)C1=C(C)N(c2ccc(Cl)cc2)C(=Cc2cccs2)C1=O ?
Sa ugtP lethal: inactive; Sa RN4220 lethal: inactive

What do the screens show for `CN(C)CCNC(=O)c1cc2c(s1)-c1ccc(Cl)cc1SC2`?
DUSP3 inh: inactive; PrPC surface inh: inactive; 3CLpro inhibitor: inactive; BJeLR lethal: 79

How did O=C1NC(c2ccccc2)COC(=O)C(Cc2ccc(F)cc2)CCC=CCC1CC(=O)N(CCO)Cc1ccccc1 (centres undefined) do in these assays?
Sa ugtP lethal: inactive; Sa RN4220 lethal: inactive

What do the screens show for `O=C(COC(=O)C=Cc1cccc(C(F)(F)F)c1)NC(c1ccccc1)c1ccccc1`?
Sa ugtP lethal: inactive; Sa RN4220 lethal: inactive

How did Cc1ccc(C(=O)c2cc([N+](=O)[O-])ccc2N2CCOCC2)cc1 do in these assays?
DUSP3 inh: inactive; PrPC surface inh: inactive; 3CLpro inhibitor: inactive; BJeLR lethal: inactive

Results for COc1cccc(C(=O)NC2C(=O)N3C(C(=O)O)=C(COC(C)=O)CSC23)c1 (centres undefined) ?
PrPC surface inh: inactive

What do the screens show for `Cc1ccc(O)c(C(=O)CC(=O)c2cccc(F)c2)c1`?
Sa ugtP lethal: 100; DUSP3 inh: inactive; PrPC surface inh: inactive; Sa RN4220 lethal: inactive; 3CLpro inhibitor: inactive; BJeLR lethal: inactive

Results for COc1ccc(C=Cc2nc(C)c(-c3ccccc3)c(=O)[nH]2)cc1OC ?
Sa ugtP lethal: inactive; Sa RN4220 lethal: inactive

What do the screens show for `COC(=O)OCC12CCC(O1)C1(C)C(=O)OCC21` (centres undefined)?
Sa ugtP lethal: inactive; DUSP3 inh: inactive; PrPC surface inh: inactive; Sa RN4220 lethal: inactive; 3CLpro inhibitor: inactive; BJeLR lethal: inactive

How did Cc1ccc(NS(=O)(=O)c2ccc(NC(=O)CN(c3cc([N+](=O)[O-])ccc3C)S(C)(=O)=O)cc2)c(C)c1 do in these assays?
Sa ugtP lethal: inactive; DUSP3 inh: inactive; PrPC surface inh: inactive; Sa RN4220 lethal: inactive; 3CLpro inhibitor: inactive; BJeLR lethal: 65

How did COc1ccc(-c2c(C)oc3ccc(C)cc23)cc1 do in these assays?
Sa ugtP lethal: 84; DUSP3 inh: inactive; PrPC surface inh: inactive; Sa RN4220 lethal: inactive; 3CLpro inhibitor: inactive; BJeLR lethal: inactive

Results for COc1ccc(N)cc1NC(=O)CN1CCCC1 ?
Sa ugtP lethal: inactive; DUSP3 inh: 59; PrPC surface inh: inactive; Sa RN4220 lethal: inactive; 3CLpro inhibitor: inactive; BJeLR lethal: inactive

Results for COc1ccc(Cl)cc1C(=O)NNC(=S)NC(=O)c1cc(-c2ccccc2)nc2ccccc12 ?
Sa ugtP lethal: 97; DUSP3 inh: inactive; PrPC surface inh: inactive; Sa RN4220 lethal: 93; 3CLpro inhibitor: inactive; BJeLR lethal: inactive

How did c1ccc2c(CCN3CCNCC3Cc3cccc4ccccc34)cccc2c1 (centres undefined) do in these assays?
Sa ugtP lethal: inactive; Sa RN4220 lethal: inactive

What do the screens show for `COc1cc2cc(Oc3ccc4ccc(=O)oc4c3)c(=O)oc2cc1OC1OC(CO)C(O)C(O)C1O` (centres undefined)?
Sa ugtP lethal: inactive; Sa RN4220 lethal: inactive

Results for CCOc1ccc(C(=O)c2cc([N+](=O)[O-])ccc2N2CCOCC2)cc1 ?
Sa ugtP lethal: inactive; DUSP3 inh: inactive; PrPC surface inh: inactive; Sa RN4220 lethal: inactive; 3CLpro inhibitor: inactive; BJeLR lethal: 53

What do the screens show for `Cc1ccc(N2C(=O)C(=CN3CCN(C(=O)c4ccco4)CC3)C(=O)NC2=S)cc1C`?
Sa ugtP lethal: inactive; Sa RN4220 lethal: inactive

Results for CCOC(=O)C=Cc1ccc2oc3ccccc3c(=O)c2c1 ?
Sa ugtP lethal: inactive; Sa RN4220 lethal: inactive

How did Oc1ccc(C=NNc2ccnc3cc(Cl)ccc23)c(O)c1 do in these assays?
Sa ugtP lethal: inactive; Sa RN4220 lethal: inactive

What do the screens show for `COc1ccc(/C=C/C(=O)OCC(=O)NC2CCCCC2C)c(OC)c1` (centres undefined)?
Sa ugtP lethal: 87; PrPC surface inh: inactive; Sa RN4220 lethal: inactive

Results for CC[n+]1c(/C=C/N(C)c2ccccc2)n(-c2ccccc2)c2ccc(-c3nc4ccccc4s3)cc21 ?
Sa ugtP lethal: 101; DUSP3 inh: inactive; Sa RN4220 lethal: 100; 3CLpro inhibitor: inactive; BJeLR lethal: 91

Results for O=C1NC(=Cc2cccn2-c2ccccc2)C(=O)N1Cc1ccccc1F ?
Sa ugtP lethal: inactive; Sa RN4220 lethal: inactive

How did Cc1ccc(C(NC(=O)C(C)C)c2cc([N+](=O)[O-])c3cccnc3c2O)cc1 (centres undefined) do in these assays?
Sa ugtP lethal: 95; DUSP3 inh: inactive; PrPC surface inh: inactive; Sa RN4220 lethal: 92; 3CLpro inhibitor: inactive; BJeLR lethal: inactive

How did COC(=O)[C@@H]1Cc2c([nH]c3ccccc23)C(C)(C)N1C(=O)CCl do in these assays?
Sa ugtP lethal: inactive; DUSP3 inh: inactive; PrPC surface inh: inactive; Sa RN4220 lethal: inactive; 3CLpro inhibitor: inactive; BJeLR lethal: 91

Results for NC1=NCC(Cc2ccccc2)N1CCc1cc(C(F)(F)F)cc(C(F)(F)F)c1 (centres undefined) ?
Sa ugtP lethal: inactive; Sa RN4220 lethal: inactive

Results for O=C(NC1CCCC1)C1CCN(C(=O)NCc2ccccc2)CC1 ?
Sa ugtP lethal: inactive; DUSP3 inh: 54.4; PrPC surface inh: inactive; Sa RN4220 lethal: inactive; 3CLpro inhibitor: inactive; BJeLR lethal: inactive

Results for N=c1c2c(n(Cc3ccc(Br)cc3)c3c1CCC3)CCCC2 ?
Sa ugtP lethal: 99; DUSP3 inh: inactive; PrPC surface inh: inactive; Sa RN4220 lethal: inactive; 3CLpro inhibitor: inactive; BJeLR lethal: inactive

How did CCCCCC(=O)Nc1cccc(C2=NOC3(C2)CC(C(N)=O)N(C(=O)CCCCC)C3)c1 (centres undefined) do in these assays?
Sa ugtP lethal: inactive; Sa RN4220 lethal: inactive

What do the screens show for `CCCCC(=O)OCc1c(-c2ccccc2)ncc2ccccc12`?
Sa ugtP lethal: inactive; PrPC surface inh: inactive; Sa RN4220 lethal: inactive

How did Cc1ccc(CSc2ccc(-c3ccco3)nn2)cc1 do in these assays?
Sa ugtP lethal: inactive; DUSP3 inh: 53; PrPC surface inh: inactive; Sa RN4220 lethal: inactive; 3CLpro inhibitor: inactive; BJeLR lethal: inactive

Screening data (PubChem)
